PMC7862700, “An all-to-all approach to the identification of sequence-specific readers for epigenetic DNA modifications on cytosine”

Key:
Assay in all cases: DAPPL (digital affinity profiling via proximity ligation, sequencing); 10 mM Tris-HCl pH 7.5, 50 mM NaCl, 1 mM DTT, 4% glycerol, room temperature, 30 min; GST-TFs on glutathione beads, 16-mer random dsDNA library, 0.1% formaldehyde crosslink after washing; high values mean tight binding
Conditions in all cases: protein: recombinant; tags: N-terminal GST; dsDNA, one strand shown
ETV5 = ETV5 (Homo sapiens, UniProt P41161 1-510)
ETV5, sequence (P41161 whole entry, the tested form may be a part): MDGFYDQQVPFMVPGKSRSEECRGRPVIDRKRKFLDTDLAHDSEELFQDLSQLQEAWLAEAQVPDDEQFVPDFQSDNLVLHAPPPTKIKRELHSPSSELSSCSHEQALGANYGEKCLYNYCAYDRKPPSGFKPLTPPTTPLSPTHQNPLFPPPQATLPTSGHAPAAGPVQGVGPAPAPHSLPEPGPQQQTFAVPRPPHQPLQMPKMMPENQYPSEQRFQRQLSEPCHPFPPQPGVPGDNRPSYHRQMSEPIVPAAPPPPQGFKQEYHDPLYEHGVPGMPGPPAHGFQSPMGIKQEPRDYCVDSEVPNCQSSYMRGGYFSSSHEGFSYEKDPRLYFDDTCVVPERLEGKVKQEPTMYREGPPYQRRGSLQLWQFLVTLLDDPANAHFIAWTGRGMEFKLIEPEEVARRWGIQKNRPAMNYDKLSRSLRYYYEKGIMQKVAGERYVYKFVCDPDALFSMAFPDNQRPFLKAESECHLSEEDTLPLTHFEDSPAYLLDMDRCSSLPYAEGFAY
Outline: (§1)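 Pools were built from human transcription factors expressed in yeast as GST fusions, captured on glutathione beads and DNA-barcoded, along with a tag-only sample. Incubation with 200 nmole of a 16-mer random double-stranded DNA library lasted 30 min at room temperature in Tris/NaCl/DTT/glycerol buffer, and was followed by washing, 0.1% formaldehyde crosslinking, proximity ligation, PCR amplification and Illumina NextSeq500 sequencing. Binding signal is the quotient of each hexamer's read frequency for a factor and its frequency for the tag-only sample.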

ELF4 = ELF4 (Homo sapiens, UniProt Q99607 1-663)
ELF4, sequence (Q99607 whole entry): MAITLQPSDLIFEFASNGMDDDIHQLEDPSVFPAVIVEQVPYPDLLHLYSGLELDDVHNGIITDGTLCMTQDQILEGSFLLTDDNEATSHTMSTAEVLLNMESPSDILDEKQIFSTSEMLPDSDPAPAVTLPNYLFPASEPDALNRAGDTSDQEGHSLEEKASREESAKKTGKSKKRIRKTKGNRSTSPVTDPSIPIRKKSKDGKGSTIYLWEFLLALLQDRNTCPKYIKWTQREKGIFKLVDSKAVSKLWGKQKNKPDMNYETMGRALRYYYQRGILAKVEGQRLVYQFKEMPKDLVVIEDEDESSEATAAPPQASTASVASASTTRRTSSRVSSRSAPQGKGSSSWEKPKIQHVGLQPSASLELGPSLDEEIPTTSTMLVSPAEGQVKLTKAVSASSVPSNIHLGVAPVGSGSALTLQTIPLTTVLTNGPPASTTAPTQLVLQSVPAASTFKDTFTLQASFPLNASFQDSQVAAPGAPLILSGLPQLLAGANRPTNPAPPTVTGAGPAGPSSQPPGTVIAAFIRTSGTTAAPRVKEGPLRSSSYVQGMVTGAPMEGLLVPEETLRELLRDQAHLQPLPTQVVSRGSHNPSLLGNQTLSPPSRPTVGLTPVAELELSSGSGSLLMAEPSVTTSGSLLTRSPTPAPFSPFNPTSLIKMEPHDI
Outline: as §1

ETV2 = biological target: T1, ETV2 (Homo sapiens, UniProt O00321 1-342)
T1 sequence: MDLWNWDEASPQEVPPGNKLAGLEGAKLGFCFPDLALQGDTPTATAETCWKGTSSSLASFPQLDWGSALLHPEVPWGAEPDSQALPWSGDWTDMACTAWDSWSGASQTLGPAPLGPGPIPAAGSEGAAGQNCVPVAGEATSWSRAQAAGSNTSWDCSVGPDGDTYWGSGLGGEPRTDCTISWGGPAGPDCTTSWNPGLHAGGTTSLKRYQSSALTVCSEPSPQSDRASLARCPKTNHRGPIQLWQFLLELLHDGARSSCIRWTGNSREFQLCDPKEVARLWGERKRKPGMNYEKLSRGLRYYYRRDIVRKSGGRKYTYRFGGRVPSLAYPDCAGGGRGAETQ
Outline: as §1

ELF3 = biological target: T2, ELF3 (Homo sapiens, UniProt P78545 1-371)
T2 sequence: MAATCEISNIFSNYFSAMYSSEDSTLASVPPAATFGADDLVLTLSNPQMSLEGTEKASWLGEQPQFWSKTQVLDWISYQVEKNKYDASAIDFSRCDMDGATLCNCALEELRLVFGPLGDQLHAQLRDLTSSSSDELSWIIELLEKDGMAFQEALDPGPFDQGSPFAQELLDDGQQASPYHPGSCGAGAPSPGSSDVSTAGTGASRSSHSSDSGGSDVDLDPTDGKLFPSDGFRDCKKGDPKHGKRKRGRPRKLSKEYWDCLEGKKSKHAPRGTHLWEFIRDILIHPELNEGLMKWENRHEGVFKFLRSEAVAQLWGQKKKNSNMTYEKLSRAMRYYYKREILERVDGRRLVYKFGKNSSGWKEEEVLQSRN
Outline: as §1

ERF = biological target: T3, ERF (Homo sapiens, UniProt P50548 1-548)
T3 sequence: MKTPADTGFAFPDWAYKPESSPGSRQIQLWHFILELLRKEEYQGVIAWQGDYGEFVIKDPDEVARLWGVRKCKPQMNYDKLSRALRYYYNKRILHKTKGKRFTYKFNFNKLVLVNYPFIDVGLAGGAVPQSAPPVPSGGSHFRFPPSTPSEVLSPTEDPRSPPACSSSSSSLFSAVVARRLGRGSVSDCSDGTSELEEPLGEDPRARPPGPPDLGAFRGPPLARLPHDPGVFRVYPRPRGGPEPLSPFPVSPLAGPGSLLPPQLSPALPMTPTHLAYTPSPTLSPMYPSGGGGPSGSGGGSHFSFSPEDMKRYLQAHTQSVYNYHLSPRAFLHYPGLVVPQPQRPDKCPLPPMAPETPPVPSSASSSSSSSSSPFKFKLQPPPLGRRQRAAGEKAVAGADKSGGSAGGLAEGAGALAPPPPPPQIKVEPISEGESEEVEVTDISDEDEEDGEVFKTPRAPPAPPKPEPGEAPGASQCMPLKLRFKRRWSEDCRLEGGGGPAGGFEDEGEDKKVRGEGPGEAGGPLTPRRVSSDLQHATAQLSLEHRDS
Outline: as §1

ETV3L = biological target: T4, ETV3L (Homo sapiens, UniProt Q6ZN32 1-361)
T4 sequence: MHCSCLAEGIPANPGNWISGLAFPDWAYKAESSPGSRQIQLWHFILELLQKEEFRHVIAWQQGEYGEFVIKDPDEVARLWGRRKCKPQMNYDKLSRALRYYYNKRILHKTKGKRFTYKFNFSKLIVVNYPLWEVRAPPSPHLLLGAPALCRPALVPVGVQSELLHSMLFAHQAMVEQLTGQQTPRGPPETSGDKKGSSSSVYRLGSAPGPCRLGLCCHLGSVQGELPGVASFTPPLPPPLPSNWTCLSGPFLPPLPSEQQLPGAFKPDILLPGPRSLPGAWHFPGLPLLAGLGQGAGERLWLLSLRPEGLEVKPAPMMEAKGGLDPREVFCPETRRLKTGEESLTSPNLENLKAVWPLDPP
Outline: as §1

ETS2 = biological target: T5, ETS2 (Homo sapiens, UniProt P15036 1-469)
T5 sequence: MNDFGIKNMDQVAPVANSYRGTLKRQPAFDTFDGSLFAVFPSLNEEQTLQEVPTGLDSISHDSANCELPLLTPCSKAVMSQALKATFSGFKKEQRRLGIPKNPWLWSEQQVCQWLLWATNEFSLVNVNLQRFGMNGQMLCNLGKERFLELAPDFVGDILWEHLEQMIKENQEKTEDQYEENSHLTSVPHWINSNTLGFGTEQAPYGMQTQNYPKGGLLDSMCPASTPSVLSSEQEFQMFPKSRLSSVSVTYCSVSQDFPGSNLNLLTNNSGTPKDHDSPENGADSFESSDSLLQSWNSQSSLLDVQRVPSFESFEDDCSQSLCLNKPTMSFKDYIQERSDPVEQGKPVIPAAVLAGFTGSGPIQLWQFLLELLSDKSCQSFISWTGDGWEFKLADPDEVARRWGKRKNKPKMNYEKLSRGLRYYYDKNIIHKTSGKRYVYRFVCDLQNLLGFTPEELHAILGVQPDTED
Outline: as §1

ETV7 = biological target: T6, ETV7 (Homo sapiens, UniProt Q9Y603 1-341)
T6 sequence: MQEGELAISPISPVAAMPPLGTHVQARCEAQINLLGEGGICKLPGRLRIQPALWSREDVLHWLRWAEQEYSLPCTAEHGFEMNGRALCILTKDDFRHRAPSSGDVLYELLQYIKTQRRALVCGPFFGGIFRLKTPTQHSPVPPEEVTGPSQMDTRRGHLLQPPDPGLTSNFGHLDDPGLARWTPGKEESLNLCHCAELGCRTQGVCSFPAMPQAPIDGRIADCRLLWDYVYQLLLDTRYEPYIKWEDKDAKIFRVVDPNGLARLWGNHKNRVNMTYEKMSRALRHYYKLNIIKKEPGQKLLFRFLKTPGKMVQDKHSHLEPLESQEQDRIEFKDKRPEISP
Outline: as §1

ETV3 = biological target: T7, ETV3 (Homo sapiens, UniProt P41162-2 1-143)
T7 sequence: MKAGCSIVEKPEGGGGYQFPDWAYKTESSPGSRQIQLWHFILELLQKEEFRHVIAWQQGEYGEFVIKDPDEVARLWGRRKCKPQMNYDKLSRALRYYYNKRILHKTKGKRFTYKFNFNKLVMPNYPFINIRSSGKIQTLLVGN
Outline: as §1

ETV6 = ETV6 (Homo sapiens, UniProt P41212 1-452)
ETV6, sequence (P41212 whole entry): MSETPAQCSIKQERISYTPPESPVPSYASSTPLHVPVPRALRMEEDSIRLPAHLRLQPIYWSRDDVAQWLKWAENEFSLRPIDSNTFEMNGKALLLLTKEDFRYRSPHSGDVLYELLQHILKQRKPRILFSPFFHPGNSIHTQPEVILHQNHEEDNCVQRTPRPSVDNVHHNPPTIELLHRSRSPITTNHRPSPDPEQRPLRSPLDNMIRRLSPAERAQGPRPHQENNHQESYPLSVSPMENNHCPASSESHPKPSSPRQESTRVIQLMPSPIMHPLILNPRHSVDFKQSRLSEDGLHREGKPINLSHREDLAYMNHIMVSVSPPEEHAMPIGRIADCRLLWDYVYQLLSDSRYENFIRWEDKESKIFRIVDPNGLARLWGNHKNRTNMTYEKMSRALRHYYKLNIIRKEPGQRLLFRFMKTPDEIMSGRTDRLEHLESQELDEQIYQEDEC
Outline: as §1

CATACC
binding signal (ETV5): 1.04 fold enrichment (6-mer frequency, TF over GST control)
binding signal (ELF4): 1.1 fold enrichment (6-mer frequency, TF over GST control)
binding signal (ETV2): 1.16 fold enrichment (6-mer frequency, TF over GST control)
binding signal (ELF3): 1 fold enrichment (6-mer frequency, TF over GST control)
binding signal (ERF): 1.03 fold enrichment (6-mer frequency, TF over GST control)
binding signal (ETV3L): 1.17 fold enrichment (6-mer frequency, TF over GST control)
binding signal (ETS2): 1.1 fold enrichment (6-mer frequency, TF over GST control)
binding signal (ETV7): 1.03 fold enrichment (6-mer frequency, TF over GST control)
binding signal (ETV3): 1.06 fold enrichment (6-mer frequency, TF over GST control)
binding signal (ETV6): 1.01 fold enrichment (6-mer frequency, TF over GST control)
